The source made the active and inactive calls. Rule for the calls: active = hit-call score of the fitted dose curve at least 0.9, where 1 is the maximum; inactive = score below 0.9.
How the values were obtained:
Details in all cases: mRNA level, 48 h; actives raise or lower the signal
[1] = read-out: Alpha-fetoprotein (AFP) gene, AFP (gene 174); assay: LTEA_HepaRG_AFP: Life Technologies and Expression Analysis (LTEA) Assay for Alpha-fetoprotein (AFP) gene using HepaRG (AID 2283472)
Procedure, shortened: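 Human HepaRG cells plated 48 h, then switched to serum-free induction medium and exposed in duplicate for 48 h to 8-point half-log series from 100 uM in 0.5% DMSO. AFP mRNA by qRT-PCR, normalized to ACTB, GAPDH, POLR2A; bidirectional fit versus DMSO.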

BCL2L11 (gene 10018) = assay: LTEA_HepaRG_BCL2L11: Life Technologies and Expression Analysis (LTEA) Assay for Bcl-2 (BCL2L11) gene using HepaRG (AID 2283473)
Procedure, shortened: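 Read-out is BCL2L11 transcript level by qRT-PCR, normalized to three housekeeping genes and fitted bidirectionally against 0.5% DMSO vehicle. HepaRG cells received chemicals for 48 h in serum-free induction medium, 100 uM down in half-log dilutions.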

[2] = read-out: Apolipoprotein A-V (APOA5) gene, APOA5 (gene 116519); assay: LTEA_HepaRG_APOA5: Life Technologies and Expression Analysis (LTEA) Assay for Apolipoprotein A-V (APOA5) gene using HepaRG (AID 2283474)
Procedure, shortened: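 Readout is APOA5 transcript level by qRT-PCR on Fluidigm dynamic arrays, normalized to three housekeeping genes. HepaRG cultures received chemicals for 48 h at up to 100 uM (half-log steps, 0.5% DMSO), with gain or loss scored relative to DMSO.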

[3] = read-out: Apoptosis regulator Bcl-2 (Homo sapiens) (UniProt P10415); assay: LTEA_HepaRG_BCL2: Life Technologies and Expression Analysis (LTEA) Assay for Bcl-2 gene using HepaRG (AID 2283475)
Procedure, shortened: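 Differentiated HepaRG cells in serum-free induction medium were exposed for 48 h to eight half-log concentrations up to 100 uM in 0.5% DMSO, in duplicate. BCL2 mRNA was quantified by TaqMan qRT-PCR normalised to ACTB, GAPDH and POLR2A, with bidirectional fitting versus DMSO.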

[4] = read-out: Bcl-2 (BID) gene, BID (gene 637); assay: LTEA_HepaRG_BID: Life Technologies and Expression Analysis (LTEA) Assay for Bcl-2 (BID) gene using HepaRG (AID 2283476)
Procedure, shortened: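 Differentiated HepaRG cells in serum-free induction medium were exposed in duplicate for 48 h to eight half-log concentrations up to 100 uM in 0.5% DMSO. BID mRNA was quantified by qRT-PCR, normalized to ACTB, GAPDH and POLR2A.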

Caspase-3 (Homo sapiens) = Caspase-3 (Homo sapiens) (UniProt P42574); assay: LTEA_HepaRG_CASP3: Life Technologies and Expression Analysis (LTEA) Assay for cysteine-aspartic acid protease (CASP3) using HepaRG (AID 2283477)
Sequence of Caspase-3 (Homo sapiens) (P42574 whole entry, looked up): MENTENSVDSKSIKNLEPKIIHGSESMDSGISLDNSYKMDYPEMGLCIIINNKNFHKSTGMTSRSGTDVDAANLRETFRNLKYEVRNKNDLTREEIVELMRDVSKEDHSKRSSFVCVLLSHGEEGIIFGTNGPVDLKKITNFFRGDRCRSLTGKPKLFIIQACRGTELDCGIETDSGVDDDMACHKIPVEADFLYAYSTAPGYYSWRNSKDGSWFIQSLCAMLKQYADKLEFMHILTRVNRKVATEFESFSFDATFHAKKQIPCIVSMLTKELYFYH
Procedure, shortened: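 Read-out is CASP3 mRNA level by TaqMan qRT-PCR in human HepaRG cells after 48 h chemical exposure. Eight half-log concentrations topping at 100 uM were tested in 0.5% DMSO; gain or loss was fitted relative to DMSO.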

[5] = read-out: Cytochrome P450 (CYP1A2), CYP1A2 (gene 1544); assay: LTEA_HepaRG_CYP1A2: Life Technologies and Expression Analysis (LTEA) Assay for Cytochrome P450 (CYP1A2) using HepaRG (AID 2283479)
Procedure, shortened: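 CYP1A2 transcript induction or loss, quantified by Fluidigm qRT-PCR against three housekeeping genes, was fitted bidirectionally against 0.5% DMSO controls. Human HepaRG cells received eight half-log concentrations from 100 uM over 48 h.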

[6] = read-out: cysteine-aspartic acid protease (CASP8), CASP8 (gene 841); assay: LTEA_HepaRG_CASP8: Life Technologies and Expression Analysis (LTEA) Assay for cysteine-aspartic acid protease (CASP8) using HepaRG (AID 2283480)
Procedure, shortened: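 Differentiated human HepaRG cells, plated 48 h then switched to serum-free induction medium, were exposed in duplicate for 48 h to 8 half-log concentrations up to 100 uM in 0.5% DMSO. CASP8 mRNA was quantified by qRT-PCR, normalized to ACTB/GAPDH/POLR2A.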

[7] = read-out: Cytochrome P450 (CYP2B6), CYP2B6 (gene 1555); assay: LTEA_HepaRG_CYP2B6: Life Technologies and Expression Analysis (LTEA) Assay for Cytochrome P450 (CYP2B6) using HepaRG (AID 2283481)
Procedure, shortened: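 HepaRG cells plated 48 h, switched to serum-free induction medium, then dosed 48 h (8 points, half-log from 100 uM, 0.5% DMSO). RNA isolated; CYP2B6 expression measured by qRT-PCR; gain or loss fitted relative to DMSO.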

CYP2C8 (gene 1558) = assay: LTEA_HepaRG_CYP2C8: Life Technologies and Expression Analysis (LTEA) Assay for CYP2C8 using HepaRG (AID 2283483)
Procedure, shortened: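 Differentiated human HepaRG cells were exposed for 48 h in serum-free induction medium to eight half-log concentrations up to 100 uM in 0.5% DMSO, in duplicate. CYP2C8 mRNA was measured by TaqMan qRT-PCR, normalized to ACTB, GAPDH and POLR2A, and fitted bidirectionally against DMSO.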

CYP2C9 (gene 1559) = assay: LTEA_HepaRG_CYP2C9: Life Technologies and Expression Analysis (LTEA) Assay for CYP2C9 using HepaRG (AID 2283484)
Procedure, shortened: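 Differentiated human HepaRG cells were exposed 48 h in serum-free induction medium to eight half-log concentrations up to 100 uM in 0.5% DMSO. CYP2C9 mRNA was measured by qRT-PCR, normalized to ACTB, GAPDH and POLR2A, and fitted bidirectionally against DMSO.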

CYP2E1 (gene 1571) = assay: LTEA_HepaRG_CYP2E1: Life Technologies and Expression Analysis (LTEA) Assay for CYP2E1 using HepaRG (AID 2283485)
Procedure, shortened: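 HepaRG cells in serum-free induction medium exposed 48 h to test chemicals, 8 half-log concentrations up to 100 uM in 0.5% DMSO, duplicate. CYP2E1 mRNA by qRT-PCR, normalized to ACTB, GAPDH, POLR2A; bidirectional fit versus DMSO.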

CYP4A11 (gene 1579) = assay: LTEA_HepaRG_CYP4A11: Life Technologies and Expression Analysis (LTEA) Assay for CYP4A11 using HepaRG (AID 2283486)
Procedure, shortened: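 HepaRG, 48 h chem exposure, 8 conc (100 uM top, half-log), 0.5% DMSO vehicle; qRT-PCR readout, housekeeping-gene normalized; bidirectional curve fit vs DMSO baseline.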

[8] = read-out: Cytochrome P450 3A4 (Homo sapiens) (UniProt P08684); assay: LTEA_HepaRG_CYP3A4: Life Technologies and Expression Analysis (LTEA) Assay for CYP3A4 using HepaRG (AID 2283487)
Procedure, shortened: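 In a human hepatic line (HepaRG), duplicate wells were treated 48 h with up to 100 uM chemical in half-log dilutions. Endpoint: CYP3A4 mRNA induction or loss relative to 0.5% DMSO vehicle, by qRT-PCR.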

[9] = read-out: Pro-epidermal growth factor (Homo sapiens) (UniProt P01133); assay: LTEA_HepaRG_EGF: Life Technologies and Expression Analysis (LTEA) Assay for Epidermal growth factor (EGF) using HepaRG (AID 2283489)
Procedure, shortened: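 HepaRG, 48 h dosing, 100 uM top, half-log x8, 0.5% DMSO. Readout: TaqMan qRT-PCR (Fluidigm array), housekeeping-normalized. Gain or loss of signal fit vs DMSO.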

[10] = read-out: Early growth response protein 1 (EGR1) transcription factor, EGR1 (gene 1958); assay: LTEA_HepaRG_EGR1: Life Technologies and Expression Analysis (LTEA) Assay for Early growth response protein 1 (EGR1) transcription factor using HepaRG (AID 2283490)
Procedure, shortened: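 Differentiated human HepaRG cells in serum-free induction medium were exposed in duplicate for 48 h to eight concentrations (top 100 uM, half-log steps) in 0.5% DMSO. EGR1 mRNA was quantified by qRT-PCR, normalized to ACTB, GAPDH and POLR2A, and fitted bidirectionally versus DMSO.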

[11] = read-out: Ezrin (EZR), EZR (gene 7430); assay: LTEA_HepaRG_EZR: Life Technologies and Expression Analysis (LTEA) Assay for Ezrin (EZR) using HepaRG (AID 2283491)
Procedure, shortened: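 Gain or loss of EZR mRNA is scored relative to 0.5% DMSO in human HepaRG cultures treated 48 h with test chemicals in duplicate, eight half-log concentrations from 100 uM.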

[12] = read-out: DNA damage-inducible transcript 3 (DDIT3), DDIT3 (gene 1649); assay: LTEA_HepaRG_DDIT3: Life Technologies and Expression Analysis (LTEA) Assay for DNA damage-inducible transcript 3 (DDIT3) using HepaRG (AID 2283488)
Procedure, shortened: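 Differentiated human HepaRG cells in serum-free induction medium were exposed in duplicate for 48 h to 8 concentrations (top 100 uM, half-log steps, 0.5% DMSO). DDIT3 mRNA measured by TaqMan qRT-PCR, normalized to ACTB/GAPDH/POLR2A; bidirectional fit versus DMSO.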

[13] = read-out: Cytochrome P450 2C19 (Homo sapiens) (UniProt P33261); assay: LTEA_HepaRG_CYP2C19: Life Technologies and Expression Analysis (LTEA) Assay for CYP2C19 using HepaRG (AID 2283482)
Procedure, shortened: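 Transcript levels of CYP2C19 were quantified by qRT-PCR after HepaRG cells were treated for 48 hours with test chemicals up to 100 uM (eight half-log concentrations, 0.5% DMSO vehicle). Gain or loss of signal was fitted relative to DMSO.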

Measured: AC50

Sequence of Cytochrome P450 3A4 (Homo sapiens) (P08684 whole entry, looked up): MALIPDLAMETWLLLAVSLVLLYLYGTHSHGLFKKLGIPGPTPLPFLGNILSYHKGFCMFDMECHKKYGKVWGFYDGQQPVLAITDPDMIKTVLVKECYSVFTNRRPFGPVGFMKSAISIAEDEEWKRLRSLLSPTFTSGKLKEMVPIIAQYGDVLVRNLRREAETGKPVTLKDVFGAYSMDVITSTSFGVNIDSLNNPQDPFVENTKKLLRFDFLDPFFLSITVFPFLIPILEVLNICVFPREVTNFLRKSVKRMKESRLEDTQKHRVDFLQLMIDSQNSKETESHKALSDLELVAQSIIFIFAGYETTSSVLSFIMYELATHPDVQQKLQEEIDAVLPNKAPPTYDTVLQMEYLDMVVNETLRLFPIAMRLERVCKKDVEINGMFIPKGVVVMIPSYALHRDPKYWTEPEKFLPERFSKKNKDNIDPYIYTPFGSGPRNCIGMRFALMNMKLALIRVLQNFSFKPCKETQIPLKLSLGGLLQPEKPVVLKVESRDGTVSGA
Sequence of Apoptosis regulator Bcl-2 (Homo sapiens) (P10415 whole entry, looked up): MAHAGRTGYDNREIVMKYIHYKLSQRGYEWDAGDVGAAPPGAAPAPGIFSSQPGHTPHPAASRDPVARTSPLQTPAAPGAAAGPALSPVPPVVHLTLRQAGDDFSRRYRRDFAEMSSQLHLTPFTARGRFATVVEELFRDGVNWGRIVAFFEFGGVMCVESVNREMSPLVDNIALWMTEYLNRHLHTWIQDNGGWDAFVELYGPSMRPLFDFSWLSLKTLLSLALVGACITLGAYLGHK
Sequence of Cytochrome P450 2C19 (Homo sapiens) (P33261 whole entry, looked up): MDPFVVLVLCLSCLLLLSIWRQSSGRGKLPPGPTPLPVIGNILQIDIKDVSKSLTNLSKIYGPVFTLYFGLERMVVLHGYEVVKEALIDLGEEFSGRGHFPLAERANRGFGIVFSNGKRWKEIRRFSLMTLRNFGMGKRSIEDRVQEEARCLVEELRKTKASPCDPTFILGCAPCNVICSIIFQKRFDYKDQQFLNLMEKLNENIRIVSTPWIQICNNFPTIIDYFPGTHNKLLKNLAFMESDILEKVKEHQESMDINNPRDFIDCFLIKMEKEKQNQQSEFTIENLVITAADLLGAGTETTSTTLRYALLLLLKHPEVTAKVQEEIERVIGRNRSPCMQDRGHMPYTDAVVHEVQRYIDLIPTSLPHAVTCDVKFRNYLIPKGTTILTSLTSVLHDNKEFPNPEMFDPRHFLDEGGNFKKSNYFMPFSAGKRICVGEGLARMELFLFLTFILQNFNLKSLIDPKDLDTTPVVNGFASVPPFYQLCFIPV

Cc1cccc(N)c1N
active: [1] 81.5 µM | BCL2L11 (gene 10018) 9.92 µM | [2] 37.6 µM | [5] 8.42 µM | CYP2C8 (gene 1558) 50 µM | CYP2C9 (gene 1559) 50 µM | CYP2E1 (gene 1571) 58.1 µM | CYP4A11 (gene 1579) 86.1 µM
not listed: [12] | [13]
inactive: all other assays above

ClCCOCCCl
not listed: [7] | [10] | [13]
inactive: all other assays above

CCCCCCCCn1sccc1=O
active: [1] 79.5 µM | [2] 82.9 µM | CYP2C8 (gene 1558) 85.9 µM | CYP2C9 (gene 1559) 85.3 µM | CYP2E1 (gene 1571) 84.2 µM | CYP4A11 (gene 1579) 91.1 µM | [8] 81.4 µM
not listed: [7] | [10] | [12] | [13]
inactive: all other assays above

CO[C@@H]1[C@H](OC(=O)NC(=O)CCl)CC[C@]2(CO2)[C@H]1[C@@]1(C)O[C@@H]1CC=C(C)C
not listed: [7] | [10]
inactive: all other assays above

— PubChem BioAssay (EPA / NIEHS)
